From PubChem BioAssay (Tox21)
Records with an inconclusive call do not appear. Where a call stands in place of a potency, no number is given. Unmarked numbers belong to inactive results. Activity calls are given as the source filed them. The call rests on the fitted dose curve; in most records, active means well fitted inhibition curve with a large enough effect in the repeat runs; inconclusive means weak or mixed curves; inactive means flat fitted curve, though single readings scatter.

Assay: qHTS assay to identify small molecule HDAC inhibitors (AID 1259364); further: nearly all actives have a fitted effect of over 45% in size; on activity change, negative = inhibition: top concentration of the series differs between compounds
Conditions: HCT-116 HDAC-Glo I/II luminescence, 2 h; series mostly up to 92.4 µM
Excerpt: U.S. Tox21 Program National Center for Advancing Translational Sciences [NCATS] NIH Chemical Genomics Center [NCGC] U.S. Environmental Protection Agency [EPA] National Institutes of Environmental Health Sciences [NIEHS] National Toxicology Program [NTP] U.S. Food and Drug Administration [FDA] Tox21 Assay Overview: Histone deacetylases (HDACs) are a group of epigenetic enzymes that regulate gene expression by histone deacetylation. HDACs are capable of introducing epigenetic modifications and such aberrations contribute to the onset and progression of several human diseases, thus making HDACs a popular therapeutic target. For identifying endogenous class I/II HDAC inhibitors a homogenous, luminogenic HDAC I/II cell based assay was used to measure the relative activity of class I and II HDACs from cells. Wild type HCT-116 cells were used to screen Tox21 libraries for identifying class I/II HDAC inhibitors.
Tox21 Assay Protocol Summary: HCT-116 cells were dispensed at 1,500 per well in 5uL of culture medium into white solid bottom 1536-well plates (Greiner Bio-One, Monroe, NC) using a Multidrop Combi (Thermo Scientific, Waltham, MA) dispenser. The assay plates were incubated at 37 C and 5% CO2 for an overnight, and then 23nL of compounds dissolved in DMSO and positive control were transferred using a Pintool station (Wako, San Diego, CA). The assay plates were incubated at 37C and 5% CO2 for 2hr. After compound treatment, 4uL of HDAC-Glo reagent (Promega Corporation, Madison, WI) was added to each well of the assay plates using Flying Reagent Dispenser (FRD, Aurora Discovery, San Diego, CA) and incubated the assay plates at room temperature for 30min. The luminescence signal was quantified using a ViewLux plate reader (Perkin Elmer, Shelton, CT).
Potency means the concentration at half of the fitted maximal effect.

Structure (SMILES) | Potency | activity change, negative = inhibition
CCc1oc2ccccc2c1C(=O)c1cc(Br)c(O)c(Br)c1 | inactive | –
CN(C/C=C/C#CC(C)(C)C)Cc1cccc2ccccc12 | inactive | –
CC[C@@]1(O)C(=O)OCc2c1cc1n(c2=O)Cc2c-1nc1ccccc1c2/C=N/OC(C)(C)C | inactive | –
CCCCCCCCCCCC(=O)NCCCN(C)C | inactive | –
O=C(Oc1ccccc1)c1ccccc1C(=O)Oc1ccccc1 | inactive | –
O=C(O)c1cc(O)c2c(c1)C(=O)c1cccc(O)c1C2=O | 14.1 µM (active) | –
CCCC/C=C/CCCCO | inactive | –
ON=C1CCCC1 | inactive | –
N#CC1(c2ccc(F)cc2)CCC(=O)CC1 | inactive | –
CCc1cc(Cc2cc(CC)cc(C(C)(C)C)c2O)c(O)c(C(C)(C)C)c1 | inactive | –
CC1=C(C(=O)OC(C)C)C(c2cccc([N+](=O)[O-])c2)C(C(=O)OC2CN(C(c3ccccc3)c3ccccc3)C2)=C(N)N1 (stereo not given) | inactive | –
CSc1ccc2c(c1)C(N1CCN(C)CC1)Cc1ccccc1S2 (stereo not given) | inactive | –
O=c1c(-c2ccccc2)c1-c1ccccc1 | inactive | –
CCCCCOc1ccccc1/C(=C\SC)n1ccnc1 | inactive | –
[Cl][Bi]([Cl])([c]1ccccc1)([c]1ccccc1)[c]1ccccc1 | inactive | –
CSc1ccc(/C=C2/C(C)=C(CC(=O)O)c3cc(F)ccc32)cc1 | inactive | –
O=C(c1ccc(F)cc1)C1CCN(CCn2c(=O)[nH]c3ccccc3c2=O)CC1 | inactive | –
C1CCCC1 | inactive | –
C[n+]1cc2c3c(ccc2c2ccc4cc5c(cc4c21)OCO5)OCO3 | – | -20.3% [at 19 µM]
CC(C)(C)NC(=O)[C@@H]1C[C@@H]2CCCC[C@@H]2CN1C[C@@H](O)[C@H](Cc1ccccc1)NC(=O)[C@H](CC(N)=O)NC(=O)c1ccc2ccccc2n1 | inactive | –

Structure (SMILES) | Potency | activity change, negative = inhibition
COc1cccc(N)c1 | inactive | –
CCN(CC)CCNC(=O)c1c(C)[nH]c(/C=C2\C(=O)Nc3ccc(F)cc32)c1C | inactive | –
COC(=O)C1=C(C)NC(C)=C(C(=O)OCC(C)C)C1c1ccccc1[N+](=O)[O-] (stereo not given) | inactive | –
Cc1ccc(-n2nc(C(C)(C)C)cc2NC(=O)Nc2ccc(OCCN3CCOCC3)c3ccccc23)cc1 | inactive | –
CSc1cnc(C)cn1 | inactive | –
O=c1[nH]cnc2nc[nH]c12 | inactive | –
O=c1cccccc1O | inactive | –
CCCCN1C(=O)[C@@H]([C@H](O)C2CCCCC2)NC(=O)C12CCN(Cc1ccc(Oc3ccc(C(=O)O)cc3)cc1)CC2 | inactive | –
Clc1ccc2cc3ccccc3cc2c1 | 54.4 µM (active) | –
NC(=NCCCCCCN=C(N)/N=C(\N)Nc1ccc(Cl)cc1)/N=C(\N)Nc1ccc(Cl)cc1 | inactive | –
N=C1N=C(N)c2ccccc21 | inactive | –
CCCCC(CC)COC(=O)c1ccccc1C(=O)O (stereo not given) | inactive | –
CNC(=O)c1ccccc1 | inactive | –
O=C(Nc1cccc([N+](=O)[O-])c1)c1cc2ccccc2cc1O | 1.54 µM (active) | –
Cc1cc(=O)oc2cc(N(C)C)ccc12 | inactive | –
CS(=O)(=O)CCNCc1ccc(-c2ccc3ncnc(Nc4ccc(OCc5cccc(F)c5)c(Cl)c4)c3c2)o1 | inactive | –
O=C(NO)C1(NS(=O)(=O)c2ccc(Oc3ccc(F)cc3)cc2)CCOCC1 | inactive | –
Cc1c(C)c2c(c(C)c1OC(=O)CCC(=O)O)CC[C@@](C)(CCC[C@H](C)CCC[C@H](C)CCCC(C)C)O2 | inactive | –
CCCCCCCC[N+](CCCCCCCC)(CCCCCCCC)CCCCCCCC | inactive | –
Cc1cccc2c1cc1ccc3cccc4ccc2c1c34 | inactive | –
